PubChem BioAssay (NCI)
Several values for one entry are separate records, joined by “and”; a condition that tells them apart may be missing. Identical values can stand only once. The panel holds about 79,000 compounds, 15% with a hit somewhere; the sample as a whole holds those more often. A number with no mark means an inactive call. Activity calls are given as the source filed them. Rule as the data show it: active = growth inhibition above about 70%; inactive = the rest.

Legend:
[1] = NCI Yeast Anticancer Drug Screen. Data for the rad50 strain (AID 155);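 also: 0% = growth of vehicle-only cultures of the same strain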; settings: S. cerevisiae rad50 strain growth inhibition, active compounds read high; at 50.0 µM unless noted
How it was run: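 Cells are treated with compound, grown, and their growth is then scored against vehicle-only cultures of the same repair-deficient yeast strain.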

[2] = NCI Yeast Anticancer Drug Screen. Data for the mec2-1 strain (AID 157); settings: S. cerevisiae mec2-1 strain, active compounds read high; at 50.0 µM unless noted
How it was run: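 Readout is yeast growth inhibition, normalised to vehicle-treated controls, in the mec2-1 strain exposed to compound.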

[3] = NCI Yeast Anticancer Drug Screen. Data for the sgs1 mgt1 strain (AID 161);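 also: 0% = growth of cultures given vehicle only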; settings: S. cerevisiae sgs1 mgt1 strain, active compounds read high; at 50.0 µM unless noted
How it was run: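 Compounds are added to genetically altered yeast, and growth is compared with cultures given vehicle alone to give percent inhibition.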

[4] = NCI Yeast Anticancer Drug Screen. Data for the cln2 rad14 strain (AID 165);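 also: 0% = growth equal to vehicle treated cultures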; settings: S. cerevisiae cln2 rad14 strain, active compounds read high; at 50.0 µM unless noted
How it was run: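 Relative to vehicle controls, growth inhibition of compound-treated cln2 rad14 yeast was recorded.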

[5] = NCI Yeast Anticancer Drug Screen. Data for the bub3 strain (AID 167); settings: S. cerevisiae bub3 mutant strain, active compounds read high; at 50.0 µM unless noted
How it was run: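 Part of a panel of yeast mutants defective in DNA damage repair or cell cycle regulation. Each strain is grown with compound, and inhibition is calculated relative to solvent-treated cultures.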

[6] = NCI Yeast Anticancer Drug Screen. Data for the mlh1 rad18 strain (AID 175); settings: S. cerevisiae mlh1 rad18 strain growth inhibition, active compounds read high; at 50.0 µM unless noted
How it was run: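 Test agents were incubated with a yeast strain of defined genotype (DNA damage repair defect). Inhibition of growth was derived by comparison with vehicle-exposed cultures.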

CC(C)(C)COB(OCC(C)(C)C)OCC(C)(C)C
growth inhibition [1]: -2.8%
growth inhibition [2]: -13.2%
growth inhibition [3]: 3.55%
growth inhibition [4]: -29.1%
growth inhibition [5]: -9.55%
growth inhibition [6]: -15.2%

O=C1NCCCc2nonc21
growth inhibition [1]: 18.9%
growth inhibition [2]: 16.4%
growth inhibition [3]: 7.9%
growth inhibition [4]: 4%
growth inhibition [5]: 4%
growth inhibition [6]: 5.2%

CC(C)(C)OC(=O)NNS(=O)(=O)CCC(NC(=O)OCc1ccccc1)C(=O)OCc1ccccc1 (stereo not given)
growth inhibition [1]: 46.7%
growth inhibition [2]: 93.2% (active)
growth inhibition [3]: 51.1%
growth inhibition [4]: 86.5% (active)
growth inhibition [5]: 94.5% (active)
growth inhibition [6]: 95.6% (active)

O=C(OC(C1COCO1)C(O)C1COCO1)c1ccccc1 (stereo not given)
growth inhibition [1]: 5.65%
growth inhibition [2]: -8.85%
growth inhibition [3]: 9.05%
growth inhibition [4]: -1.85%
growth inhibition [5]: 28.4%
growth inhibition [6]: 17.4%

CCCN(CCC)C(=O)c1ccccc1C
growth inhibition [1]: 9.5%
growth inhibition [2]: -2%
growth inhibition [3]: 6.65%
growth inhibition [4]: -14.1%
growth inhibition [5]: 18.4%
growth inhibition [6]: 2.9%

CCCCSCC(N)CO (stereo not given)
growth inhibition [1]: 9.05%
growth inhibition [2]: 5.2%
growth inhibition [3]: 10.7%
growth inhibition [4]: -34.2%
growth inhibition [5]: 0.55%
growth inhibition [6]: 1.75%

CN1C(=O)/C(=C2\SC(=O)N(CN3CCOCC3)C2=O)c2ccccc21
growth inhibition [1]: -6.1%
growth inhibition [2]: -32.9%
growth inhibition [3]: -40%
growth inhibition [4]: -7.55%
growth inhibition [5]: -39%
growth inhibition [6]: 2.35%

O=c1[nH]cnc2c1ncn2C1OC(CO)C(O)C1O (stereo not given)
growth inhibition [1]: 8% and -14.7%
growth inhibition [2]: 8.25% and -20.1%
growth inhibition [3]: 0.45% and 12.8%
growth inhibition [4]: -117% and 5%
growth inhibition [5]: 15.4% and 21.7%
growth inhibition [6]: 5.85% and 5.3%

C=CCNC(=S)N/C=C(\C#N)C(N)=O
growth inhibition [1]: -24.4%
growth inhibition [2]: -40.3%
growth inhibition [3]: -27.2%
growth inhibition [4]: -7.15%
growth inhibition [5]: -12.6%
growth inhibition [6]: -41.5%

COc1ccc(Cl)cc1N
growth inhibition [1]: -14.3% and 17.1%
growth inhibition [2]: -15.6% and -4%
growth inhibition [3]: -12.7% and -2.8%
growth inhibition [4]: 8.35% and 22.1%
growth inhibition [5]: 3.25% and -3.2%
growth inhibition [6]: -7.55% and 16.1%

COc1cc(OCc2ccc3oc(=O)c(-c4ccccc4)nc3c2)cc(OC)c1OC
growth inhibition [1]: 16.6%
growth inhibition [2]: 1%
growth inhibition [3]: 2.2%
growth inhibition [4]: 7.75%
growth inhibition [5]: 19.2%
growth inhibition [6]: 9.25%

COc1ccc(N2C(=O)c3c(c4[nH]c5ccc(OC)cc5c4c4ccc(C(C)(C)C)cc34)C2=O)cc1
growth inhibition [1]: -8.85%
growth inhibition [2]: -7.95%
growth inhibition [3]: 4.4%
growth inhibition [4]: 7.2%
growth inhibition [5]: -2.95%
growth inhibition [6]: 26.6%

CCOC(=O)C1CC1
growth inhibition [1]: -9.65%
growth inhibition [2]: -39.5%
growth inhibition [3]: 1%
growth inhibition [4]: 0.05%
growth inhibition [5]: -9.75%
growth inhibition [6]: -2.7%

COc1ccc(C2(O)OCC(COc3cc(C)c(Cl)c(C)c3)O2)cc1OC (stereo not given)
growth inhibition [1]: -10%
growth inhibition [2]: 1.35%
growth inhibition [3]: 8.85%
growth inhibition [4]: 18.5%
growth inhibition [5]: -6.05%
growth inhibition [6]: 3.45%

O=C(CC(=O)N1N=C(n2ccc3ccccc32)CC1c1ccccc1)Nc1ccc(Cl)cc1 (stereo not given)
growth inhibition [1]: -25.3%
growth inhibition [2]: -7.7%
growth inhibition [3]: -16.8%
growth inhibition [4]: 7.1%
growth inhibition [5]: -4.35%
growth inhibition [6]: -5%

O=C(Cc1nc2ccccc2s1)C(=O)Nc1cccc(C(F)(F)F)c1
growth inhibition [1]: -4.95%
growth inhibition [2]: 8.75%
growth inhibition [3]: -10.7%
growth inhibition [4]: 7.95%
growth inhibition [5]: 6.1%
growth inhibition [6]: -6%

O=C(O)CCC1=Nc2cccc3cccc(c23)NC1=O
growth inhibition [1]: 36.2%
growth inhibition [2]: 32.2%
growth inhibition [3]: 7.75%
growth inhibition [4]: -3.35%
growth inhibition [5]: 12.9%
growth inhibition [6]: 13.9%

CCCCN(CCCC)CC(C(=O)Nc1ccc([N+](=O)[O-])cc1[N+](=O)[O-])/C(C)=N\NC(=O)c1ccncc1 (stereo not given)
growth inhibition [1]: 22.7%
growth inhibition [2]: -3.65%
growth inhibition [3]: 11.8%
growth inhibition [4]: -65.1%
growth inhibition [5]: 2.55%
growth inhibition [6]: 18.1%

COC(=O)CCC(NC(=S)N/N=C(\C)c1ccco1)C(=O)OC (stereo not given)
growth inhibition [1]: -18.1%
growth inhibition [2]: -20.8%
growth inhibition [3]: 0.25%
growth inhibition [4]: 26.6%
growth inhibition [5]: -5.2%
growth inhibition [6]: -16.3%

CC(C)CCOC=O
growth inhibition [1]: 38.1%
growth inhibition [2]: 28.4%
growth inhibition [3]: 22.8%
growth inhibition [4]: 21.6%
growth inhibition [5]: 24.9%
growth inhibition [6]: 30.5%

CSc1ccc(C(C)=O)cc1
growth inhibition [1]: 13.6%
growth inhibition [2]: 5.9%
growth inhibition [3]: 5.95%
growth inhibition [4]: 4.6%
growth inhibition [5]: 1.55%
growth inhibition [6]: 3%

NC(=O)c1ccc(F)cc1
growth inhibition [1]: -42.3%
growth inhibition [2]: -29.6%
growth inhibition [3]: -7.7%
growth inhibition [4]: -16.1%
growth inhibition [5]: -18.2%
growth inhibition [6]: -10.5%

Cc1ccc(-c2c3ccccc3cc3ccccc23)c(C)c1
growth inhibition [1]: 24.9%
growth inhibition [2]: -11.1%
growth inhibition [3]: -1.5%
growth inhibition [4]: -2.8%
growth inhibition [5]: 5.25%
growth inhibition [6]: 11.8%

Cc1ccc2cc(-c3ccccc3)[nH]c2c1
growth inhibition [1]: -15.3%
growth inhibition [2]: -11.2%
growth inhibition [3]: -13.6%
growth inhibition [4]: -13.4%
growth inhibition [5]: -33.6%
growth inhibition [6]: -55%

O=C(N/N=C/c1ccc(O)cc1)C(c1ccccc1)N1CCCCC1 (stereo not given)
growth inhibition [1]: 5.85%
growth inhibition [2]: -7.05%
growth inhibition [3]: -7.4%
growth inhibition [4]: -18.8%
growth inhibition [5]: 3.05%
growth inhibition [6]: -5.3%

COC(=O)C1(c2ccccc2)N=C(c2ccc(C)cc2)ON1c1ccccc1 (stereo not given)
growth inhibition [1]: -5.95%
growth inhibition [2]: 7.05%
growth inhibition [3]: -7.85%
growth inhibition [4]: 12.7%
growth inhibition [5]: -1%
growth inhibition [6]: 10.1%

Nc1ccc(S(=O)[O-])cc1.Nc1ccc(S(=O)[O-])cc1.[Zn+2]
growth inhibition [1]: -19.2%
growth inhibition [2]: -19.9%
growth inhibition [3]: -6.15%
growth inhibition [4]: -26.5%
growth inhibition [5]: 1%
growth inhibition [6]: -15.6%

NC1=C(O)C(=O)C(c2ccc3c(c2)OCO3)O1 (stereo not given)
growth inhibition [1]: -17.6%
growth inhibition [2]: -5%
growth inhibition [3]: -19.9%
growth inhibition [4]: -30.2%
growth inhibition [5]: 24.8%
growth inhibition [6]: -5.2%

COc1ccc(OC)c(/C=N\NC(=O)N/N=C/c2cc(OC)ccc2OC)c1
growth inhibition [1]: -9.4%
growth inhibition [2]: -20.6%
growth inhibition [3]: 11.3%
growth inhibition [4]: -2.05%
growth inhibition [5]: 22.8%
growth inhibition [6]: -3.9%

COC(=O)C(CCCCCCCC(C(=O)OC)c1nc2n(c1O)C(=N)N=N2)c1nc2n(c1O)C(=N)N=N2 (stereo not given)
growth inhibition [1]: -20.6%
growth inhibition [2]: -3.75%
growth inhibition [3]: -7.95%
growth inhibition [4]: 11.8%
growth inhibition [5]: 10.2%
growth inhibition [6]: 4.75%

Cc1ccc2[nH]c3c(c2c1)C(=O)CCC3
growth inhibition [1]: -7.6%
growth inhibition [2]: -2.95%
growth inhibition [3]: -12.3%
growth inhibition [4]: -20.7%
growth inhibition [5]: -17.9%
growth inhibition [6]: -1.55%

CCN(CCN1CCCCC1)c1ccccn1
growth inhibition [1]: 11%
growth inhibition [2]: 1.3%
growth inhibition [3]: 11.4%
growth inhibition [4]: -35.7%
growth inhibition [5]: 7.45%
growth inhibition [6]: -10.9%

CC(=O)Nc1cc(Cl)ccc1F
growth inhibition [1]: 14.1%
growth inhibition [2]: -6.15%
growth inhibition [3]: 12.4%
growth inhibition [4]: -7.1%
growth inhibition [5]: -0.7%
growth inhibition [6]: 17.9%

CN(C)CCNC(=O)Cn1ccc(=O)c2ccc([N+](=O)[O-])cc21
growth inhibition [1]: 11.9%
growth inhibition [2]: 6.55%
growth inhibition [3]: 20.6%
growth inhibition [4]: 20.8%
growth inhibition [5]: -5.85%
growth inhibition [6]: -39.5%

C=CCOC(=O)CCCC1=NC2=CC=CC3=NC(C)=NC(=N1)N23
growth inhibition [1]: -1.1%
growth inhibition [2]: 2.35%
growth inhibition [3]: 1.45%
growth inhibition [4]: 12.2%
growth inhibition [5]: -17.3%
growth inhibition [6]: 1.2%

COCCOC(=O)OCCOC
growth inhibition [1]: -1.5%
growth inhibition [2]: 3.65%
growth inhibition [3]: 4.75%
growth inhibition [4]: -31.7%
growth inhibition [5]: -12.8%
growth inhibition [6]: 11.7%

CCCCCC=C(c1cc(Cl)c(OC)c(C(N)=O)c1)c1cc(Cl)c(OC)c(C(N)=O)c1
growth inhibition [1]: -20.1%
growth inhibition [2]: -9.35%
growth inhibition [3]: -12.4%
growth inhibition [4]: -92.9%
growth inhibition [5]: 5.5%
growth inhibition [6]: -13.9%

CCSCCC#N
growth inhibition [1]: 11.2%
growth inhibition [2]: 4.75%
growth inhibition [3]: -13%
growth inhibition [4]: 0.3%
growth inhibition [5]: 8.1%
growth inhibition [6]: -10.2%

COc1ccc(O)cc1C=O
growth inhibition [1]: -6.4%
growth inhibition [2]: -7.05%
growth inhibition [3]: -10.6%
growth inhibition [4]: 4%
growth inhibition [5]: -7.35%
growth inhibition [6]: -4.75%

CSc1ccc(C)cc1
growth inhibition [1]: 30.6%
growth inhibition [2]: -15.2%
growth inhibition [3]: -24.5%
growth inhibition [4]: -21.6%
growth inhibition [5]: -9.35%
growth inhibition [6]: 26.7%
